# Experimental data published in the supplement of paper PMC6555819.
# Tests used:
# Assay in all cases: PBM binding z-score (relative to random genomic background probes); higher = stronger binding; sequences stand for … in GC…GCGATTGACAGCGTAGAATGAAGG
# [1] = test system: FXR:RXRa (NR concentration 270 nM, RXRa partner concentration 90 nM)
# Outline: (§1)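 Custom Agilent 4×180K protein-binding microarrays carried double-stranded probes, each with a 34-nt variable region. These regions held direct-repeat seeds, single-nucleotide variants, half-site ablations and random human genomic background sequences. Ligand-free nuclear receptor dimers were incubated on the arrays for 1 h, antibodies against each partner (one per run) detected binding, and scanned fluorescence was regression-normalized. Binding z-scores take the random background probes as reference.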
# [2] = test system: LXRa:RXRa (NR concentration 270 nM, RXRa partner concentration 90 nM)
# Outline: as §1
# [3] = test system: LXRa homodimer (NR concentration 270 nM)
# Outline: as §1
# [4] = test system: LXRb:RXRa (NR concentration 270 nM, RXRa partner concentration 90 nM)
# Outline: as §1
# [5] = test system: LXRb homodimer (NR concentration 270 nM)
# Outline: as §1
# [6] = test system: PPARa:RXRa (NR concentration 270 nM, RXRa partner concentration 90 nM)
# Outline: as §1
# [7] = test system: PPARg:RXRa (NR concentration 180 nM, RXRa partner concentration 90 nM)
# Outline: as §1
# [8] = test system: PPARg:RXRa 270nM:90nM, anti-RXR (NR concentration 270 nM, RXRa partner concentration 90 nM)
# Outline: as §1
# [9] = test system: PPARg:RXRa 30nM:10nM, anti-RXR (NR concentration 30 nM, RXRa partner concentration 10 nM)
# Outline: as §1
# [10] = test system: PPARg:RXRa 90nM:30nM, anti-RXR (NR concentration 90 nM, RXRa partner concentration 30 nM)
# Outline: as §1
# [11] = test system: PPARg:RXRa DBDmut IVT, anti-RXR (DBD mutation: RXRa K156A/R161A, NR concentration 270 nM, RXRa partner concentration 90 nM)
# Outline: as §1
# [12] = test system: PPARg:RXRa IVT, anti-PPARg (NR concentration 270 nM, RXRa partner concentration 90 nM)
# Outline: as §1
# [13] = test system: PPARg DBDmut:RXRa IVT, anti-PPARg (DBD mutation: PPARg1 K132A/R137A, NR concentration 270 nM, RXRa partner concentration 90 nM)
# Outline: as §1
# [14] = test system: PPARg DBDmut IVT, anti-PPARg (DBD mutation: PPARg1 K132A/R137A, NR concentration 270 nM)
# Outline: as §1
# [15] = test system: PPARg homodimer (NR concentration 180 nM)
# Outline: as §1
# [16] = test system: PXR:RXRa (NR concentration 270 nM, RXRa partner concentration 90 nM)
# Outline: as §1
# [17] = test system: PXR homodimer (NR concentration 270 nM)
# Outline: as §1
# [18] = test system: RARa:RXR (NR concentration 270 nM, RXRa partner concentration 90 nM)
# Outline: as §1
# [19] = test system: RARa homodimer (NR concentration 270 nM)
# Outline: as §1
# [20] = test system: RARb:RXRa (NR concentration 270 nM, RXRa partner concentration 90 nM)
# Outline: as §1
Sequence,PBM binding z-score [1],PBM binding z-score [2],PBM binding z-score [3],PBM binding z-score [4],PBM binding z-score [5],PBM binding z-score [6],PBM binding z-score [7],PBM binding z-score [8],PBM binding z-score [9],PBM binding z-score [10],PBM binding z-score [11],PBM binding z-score [12],PBM binding z-score [13],PBM binding z-score [14],PBM binding z-score [15],PBM binding z-score [16],PBM binding z-score [17],PBM binding z-score [18],PBM binding z-score [19],PBM binding z-score [20]
AGTCAAAGTTCACCAGGTAACGTAAGATTCAGCT,6.31,5.59,3.52,3.85,1.05,5.19,6.96,6.68,3.83,6.1,1.37,4,1.09,1.39,3.02,4.67,2.63,4.15,1.72,5.18
AGAACGAGGGCAATGAGTTGATAACACGGGTGGC,0.198,0.102,-0.716,-0.182,-0.584,1.28,1.84,0.983,0.0129,0.611,2.99,2.45,-0.222,0.293,-0.128,1.53,4.8,0.19,-0.633,2.05
CCGACTCGGGCAAAGGTTACCATACTCAGTACGA,1.22,1.83,-0.0865,1.94,-0.792,4.45,8.25,8.33,7.28,9.75,1.5,4.06,-0.108,-0.188,2.32,2.01,-0.0786,3.12,0.537,2.04
ACTAGCAGGCCAAGGCTCACTCAAGATTAGTCCG,-0.393,-0.377,-0.331,-0.701,-0.95,-0.271,0.588,0.682,-0.134,0.168,1.13,0.144,-0.648,-0.572,-0.478,-0.766,-0.282,-0.478,-0.56,0.257
TGAATGAGGTTAAAGATCCGGGAACGTGGCGTCG,2.36,1.91,-0.227,1.13,0.309,3.14,2.27,3.37,1.55,2.9,2.22,2.41,0.774,0.25,0.436,1.11,-0.152,1.84,-0.669,1.72
GCTTGTAGCTCAAGGTTAAGAAAGACTAAGCTAA,-0.0638,0.559,-0.361,0.165,-0.751,0.893,-0.394,0.557,-0.472,0.243,-0.582,-0.296,-0.734,-0.739,-0.599,0.28,-0.587,0.556,-0.601,0.721
TTACCAAGGTGAGCTGAGATCGTTGATCCAACTC,-0.243,-0.689,-0.907,-0.704,-1.18,0.12,-0.0237,0.4,-0.0278,0.278,1.12,1.5,-0.91,-0.653,-1.58,0.00925,-1.19,-0.376,-1.19,0.893
CGTCCAACGTCAATGCTAGGTCAGTGAAAGCATT,-0.119,0.271,0.545,0.323,-0.372,0.371,-0.0757,-0.424,-0.443,-0.334,0.0923,0.146,-0.91,-0.198,-0.138,0.124,-0.688,0.602,-0.434,1.33
CCTACTGGGCCATTCATAGGTCATTGATCATATG,0.867,2.17,3.55,2,-0.0981,2.64,1.49,1.93,0.277,1.06,4.46,3.82,0.954,-0.204,1.33,1.8,0.411,2.11,0.376,1.88
